ATG4B inhibitor: blocks human ATG4B protease cleavage of LC3 substrate. inhibition, % at 8.33 µM. Q9Y4P1. 340,000 compounds, 0.51% hits. AID 504462. ATG4B cleavage of LC3-PLA2, NBD-HPC fluorescence, 1 h; in the data active = inhibition above about 40%
Target sequence (Q9Y4P1 whole entry, looked up): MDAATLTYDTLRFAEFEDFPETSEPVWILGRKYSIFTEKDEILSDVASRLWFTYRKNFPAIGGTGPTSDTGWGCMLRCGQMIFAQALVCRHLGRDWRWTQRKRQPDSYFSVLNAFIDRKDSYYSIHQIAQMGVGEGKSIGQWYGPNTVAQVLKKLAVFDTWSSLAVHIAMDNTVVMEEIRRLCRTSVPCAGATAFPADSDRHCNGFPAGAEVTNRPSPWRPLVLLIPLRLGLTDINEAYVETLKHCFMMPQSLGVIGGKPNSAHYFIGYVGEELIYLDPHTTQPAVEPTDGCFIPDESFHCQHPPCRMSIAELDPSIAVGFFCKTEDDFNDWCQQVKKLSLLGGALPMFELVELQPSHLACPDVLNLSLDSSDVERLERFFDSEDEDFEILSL
Calb FLC: affects C. albicans growth with fluconazole; 300,000 compounds, 0.57% hits; growth inhibition, % (test concentration not listed); C. albicans CaCi-2 (fluconazole-resistant clinical isolate) + fluconazole, Alamar Blue growth, 48 h;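 active = growth inhibition above about 58% in most replicates, limit read from the data, passing the limit was not always enough; inconclusive = exactly half the replicates above a set limit; inactive = most replicates below a set limit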;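 also: all wells also contain fluconazole at 8 µg/ml as a sub-toxic cotreatment; 0% = median of DMSO wells and 100% = median of geldanamycin control wells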
NadD block: NadD (S. aureus) enzyme inhibition. inhibition, % at 20 µM. AID 602399. purified NadD enzyme, colorimetric absorbance read-out. 360,000 compounds, 0.78% hits; in the data active = inhibition above about 26%
SUMO Mot1 rescue: inhibitors of SUMOylation pathway: yeast Mot1-301 growth rescue | growth rescue, % at 18.8 µM | AID 2716 | 320,000 compounds, 1% hits | S. cerevisiae Mot1-301 growth rescue, ATP luminescence, 38.5C; percent above DMSO median, 100 means doubled;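 active = every valid replicate shows activation above 250% relative to neutral control wells; inactive = the rest, any valid replicate at or below 250%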;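 also: OY570 slx delta 5 strain wells were the positive control but not used for scaling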
FAS TE block: blocks the thioesterase domain of human fatty acid synthase; AID 602261; P49327; inhibition, % at 15 µM; recombinant FAS-TE, OMFH fluorogenic substrate, fluorescence endpoint; 360,000 compounds, 0.67% hits;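 active = compounds whose normalised, plate-corrected inhibition of enzyme fluorescence in the single-dose primary screen is 50% or more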;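 also: 0% = DMSO with enzyme and 100% = substrate without enzyme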
NadD inh conf: NadD (S. aureus) inhibition, single concentration confirmation | AID 624309 | purified S. aureus NadD, colorimetric enzyme assay | 2,000 compounds, 13% hits | inhibition, % at 20 µM | shares compounds with NadD block; in the data active = inhibition mostly above about 42%, no sharp cut-off; inactive = mostly below about 42%
The depositor's hits bear a star; ? = inconclusive; . = no result given. An excerpt weighted towards active compounds, which were near 3.1% of everything screened.

SMILES | ATG4B inhibitor | Calb FLC | NadD block | SUMO Mot1 rescue | FAS TE block | NadD inh conf
CCc1ccc(-n2c(SCC(=O)NC3CCS(=O)(=O)C3)nc3ccccc3c2=O)cc1 (stereo not given) | 5.1 | . | -4.2 | 28.1 | -3.6 | .
CCCCCCc1cc2cc(S(=O)(=O)c3ccc(Cl)cc3)c(=O)oc2cc1O | -3.8 | -2.4 | 36.5* | -20.8 | 1.7 | 2.3
Cc1ccc(OCC(=O)NNC(=S)NC(=O)C(C)(C)C)c(Br)c1 | -8.0 | 7.1 | -1.7 | -12.6 | -2.3 | .
CCC(=O)Nc1ccccc1Sc1ncnc2scc(-c3ccccc3)c12 | -1.4 | 10.7 | -5.5 | 44.7 | 9.2 | .
C=C1SC(=Nc2c(C)cc(C)cc2C)N(C(=O)c2sc3ccccc3c2Cl)C12CCCCC2 | -1.2 | -12.4 | 3.4 | 3.9 | 26.8 | .
CCOC(=O)c1sc2nc3c(SCCC#N)cc(C(=O)c4cc(F)ccc4O)cn3c(=O)c2c1C | -0.5 | 14.7 | 33.2* | -0.6 | 14.0 | -8.0
COc1ccc(N/C=C2\C(=O)CCc3c2oc2cc(Cl)c(O)c(Cl)c32)cc1 | -10.8 | 3.0 | 44.5* | 0.6 | -22.0 | -1.6
O=C(/C=C/c1ccco1)NC(=S)Nc1cccc([N+](=O)[O-])c1 | 13.6 | 13.2 | 39.2* | -5.9 | 13.5 | 18.2
Cc1cc2cc(CNC(=O)Nc3ccc(Cl)c(Cl)c3)ccc2n1C | -8.1 | 0.2 | 30.6* | 12.1 | 1.6 | 16.7
O=C(/C=C/c1ccco1)NC(=S)Nc1cc(-c2nc3ccccc3s2)ccc1Cl | 32.1 | . | 52.1* | 13.4 | 8.1 | 1.3
CCC(=O)N1CC2(CC(c3cccc(NC(=O)COc4ccc(Cl)cc4)c3)=NO2)C[C@@H]1C(N)=O (stereo not given in full) | . | 3.9 | . | . | . | .
CCNc1sc(C(=O)c2cccs2)c(N)c1-c1nc2ccccc2s1 | -9.7 | 0.5 | 30.2* | -8.9 | 16.3 | -0.2
CNc1cccc(-c2ccc(N3CCN(C)CC3)nc2)n1 | . | . | -2.4 | . | -8.8 | .
CC(C)(O)[C@@H]1[C@@H]2C[C@@]3(CC[C@]4(C)C(CCC5[C@@]6(C)CC[C@H](O)C(C)(C)C6CC[C@]54C)[C@@H]13)C(=O)O2 (stereo not given in full) | -9.0 | -4.7 | -0.2 | 15.6 | 0.0 | .
CC(C)c1ccc(OCC(=O)NNC(=S)NC(=O)c2cccs2)c(Br)c1 | 6.7 | -2.2 | 25.4* | -8.3 | -3.8 | 9.6
C=CCn1c(SCC(=O)Nc2ccc3c(c2)OCCO3)nc2cc(C(=O)O)ccc2c1=O | -58.7 | . | -2.3 | -8.6 | 0.8 | .
COc1ccc(NC(=O)CC23CC4CC(C2)CC(n2nnc(C)n2)(C4)C3)cc1 | -8.2 | -3.8 | -6.0 | -5.5 | 1.7 | .
CC1Nc2ncnc(N3CCc4ccccc4C3)c2N(Cc2ccc(Cl)cc2)C1=O (stereo not given) | -4.3 | 1.8 | 43.1* | 20.7 | 2.3 | 11.0
COc1ccc(O)c(C(=O)C2c3ccccc3C(=O)N2c2ccc(C)cc2)c1 (stereo not given) | -3.5 | 2.4 | 2.6 | -15.4 | 15.9 | .
O=S(=O)(c1ccc(Br)c2ccccc12)N1CCCC1 | -5.9 | -4.8 | -8.4 | 10.5 | 36.5 | .
CN(Cc1ccccc1)C(=O)COC(=O)CCC(=O)c1ccc(Cl)cc1 | -6.4 | . | -6.5 | -4.1 | 4.6 | .
O=C(/C=C/c1ccco1)N1CCC(Cc2ccccc2)CC1 | 4.4 | -5.8 | 34.1* | 73.3 | 12.8 | 21.4
Cc1ccc(-c2cccc(C3CC=CC4C3C(=O)N(Cc3ccccc3)C4c3ccc4ccccc4c3)c2)cc1 (stereo not given) | 6.3 | 7.6 | 33.6* | 22.1 | 31.5 | 4.2
N#C/C(=C\Nc1ccc2cn[nH]c2c1)c1nc(-c2ccccc2)cs1 | -2.6 | -8.8 | 34.8* | . | -3.8 | 0.8
CC(=O)C1CCC2C3CCC4=CC(=O)C=CC4(C)C3C(=O)CC12C (stereo not given) | 2.9 | . | 0.4 | . | -3.7 | .
SMILES | ATG4B inhibitor | Calb FLC | NadD block | SUMO Mot1 rescue | FAS TE block | NadD inh conf
Cc1ccc(C(=O)NN2CC(O)=C(c3nc(-c4cccc([N+](=O)[O-])c4)cs3)C2=N)cc1 | 23.4 | -23.5 | 33.4* | 121.0 | 0.9 | -4.2
COc1ccccc1NC(=O)c1ccccc1S(=O)(=O)c1ccccc1[N+](=O)[O-] | -3.1 | 0.7 | -3.4 | -1.6 | -6.0 | .
O=Cc1coc2ccc3ccccc3c2c1=O | 38.2 | 6.9 | 7.4 | 77.4 | -0.2 | .
C[C@@H]1C(=O)N(c2ccccc2)[C@@H]1c1ccncc1 | 2.3 | . | -2.0 | . | -2.3 | .
COc1cccc(N2CCN(c3ncnc4c3[nH]c3ccc(F)cc34)CC2C)c1 (stereo not given) | -9.8 | -5.1 | 0.1 | 78.6 | 19.5 | .
CC(C)c1c(C(=O)N/N=C/c2ccc(C(F)(F)F)cc2)nnn1-c1nonc1N | 10.0 | . | -1.9 | 16.9 | 15.6 | .
COc1ccc([C@H]2CC(=O)C=C(c3c(OC)cccc3OC)C2)cc1 | 3.4 | . | -9.3 | 15.2 | 23.8 | .
CC(C)=CCC/C(C)=C/CNC(=O)C[C@H]1C[C@H](C(=O)N2CCCCC2)[C@@]2(CCc3ccccc3)c3[nH]c4cc(-c5ccco5)ccc4c3CCN2C1=O | 16.7 | . | 44.5* | . | 16.4 | 10.7
Cc1c(C(=O)OCC(O)=C(C#N)c2nc3ccccc3[nH]2)oc2ccc(Br)cc12 | -3.9 | . | 37.0* | . | -2.1 | 2.3
Cc1ccccc1-n1nc(C(=O)c2cccs2)cc(-c2nc3ccccc3[nH]2)c1=N | -5.8 | -16.3 | 20.1 | 7.8 | 15.0 | .
O=C(c1cc2sccc2n1Cc1ccccc1)N1CCN(c2nc3ccccc3s2)CC1 | -10.3 | 1.0 | 34.4* | 12.4 | 22.3 | 21.3
Cc1cccc(-n2c(O)c(C=Nc3ccccc3-c3n[nH]c(=S)[nH]c3=O)c3ccccc3c2=O)n1 | 5.0 | -0.1 | 25.9 | -28.7 | 11.1 | .
CCOc1cc(/C=N/NC(=O)c2ccc(-c3csc(Nc4ccc(C)cc4)n3)cc2)ccc1OCC(=O)O | -1.9 | . | 53.2* | . | 5.5 | 27.3
CC1(C)CC(=O)C2=C(C1)c1c(ccc3ccccc13)NC2c1ccc(Br)o1 (stereo not given) | -8.0 | -6.2 | 37.2* | . | 19.3 | 36.8
O=C1CC(c2ccco2)CC(O)=C1C=NCC1CCNCC1 (stereo not given) | 3.3 | -4.0 | 34.4* | -7.8 | -8.1 | 6.2
CCOc1ccc(Br)cc1S(=O)(=O)Nc1ccc(C(=O)OCC(=O)Nc2ccc(C#N)cc2)cc1 | -26.9 | -1.6 | 34.4* | 7.0 | 33.6 | 40.9
CCCCOc1ccc(-c2c(C#N)c(N)[nH]c(=S)c2C#N)cc1 | -5.7 | -3.3 | 31.0* | -11.4 | 21.3 | 28.8
Cc1ccc2sc(-c3ccc(NC(=O)c4cc(-n5cnnc5)ccc4Cl)cc3)nc2c1 | -10.7 | 19.1 | 7.9 | -16.6 | -6.0 | .
COc1cc2c(cc1[N+](=O)[O-])-c1ccc([N+](=O)[O-])cc1C2=NNC(N)=S | . | . | 48.2* | . | 5.8 | 32.7

Screening data as filed in PubChem.
